Source: PubChem BioAssay
Cav32 inh: inhibitors of human Cav3.2 T-type calcium channel | B-score at 10 µM | Cav3.2-expressing cells, Fluo-4 calcium fluorescence FDSS; hits give low values | 100,000 tested, 4% active | O95180;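 active means single-dose well whose peak fluorescence ratio is a statistical outlier from its plate by either plate-standardised score or position-corrected B-score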
CYP2C19 act: cytochrome P450 2C19 (human) activation; recombinant CYP2C19, luciferin-H EGE luminescence; hits give high values; 0 = fully inhibited enzyme, 1 = untreated enzyme; activation factor at 5 µM; 96,000 tested, under 10 active;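 active means activation factor of at least 2 at 5 µM in the primary screen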
CYP2C19 inh: blocks human cytochrome P450 2C19. CYP2C19 Supersomes, luciferin-H EGE luminescence, 30 min. 96,000 tested, 21% active. P33261. AID 778. inhibition, % at 5 µM;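 active means CYP2C19 inhibition above a set limit at 5 µM in the primary screen, cut at about 50% in these data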
CYP2C9 act: increases human cytochrome P450 2C9 activity; recombinant CYP2C9, luciferin-H conversion, luminescence; hits give high values; factor 1 = untreated enzyme, 0 = blocked; 96,000 tested, 1.4% active; activation factor at 5 µM; P11712; AID 1024;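 active means activation factor of 2 or more for CYP2C9 at a 5 µM dose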
CYP2C9 inh: inhibitors of human CYP2C9; P11712; CYP2C9 Supersomes, luciferin-H conversion, luminescence; inhibition, % at 5 µM; 96,000 tested, 20% active; AID 777;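 active means blocking of liver enzyme CYP2C9 beyond about 50% at 5 µM, limit read from the data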
Large screens that a line does not name were inactive. Only some compounds are listed: those with a hit (about 27% of all), similar ones and a draw of the others.

CCCCSc1nc(C)[nH]c1[N+](=O)[O-]	none
Cc1ccc(C(=O)C(C)OC(=O)C2CC(=O)N(C3CCCCC3)C2)cc1 (stereo not given)	none
CCOC(=O)N1C2=NC(C(=O)OC)=C(C(=O)OC)[C@@H]3N(Cc4ccccc4)c4ccccc4[C@]23C[C@H]1C(=O)OC	none (no result: CYP2C19 act, CYP2C19 inh, CYP2C9 act, CYP2C9 inh)
COc1ccc2ccccc2c1C1CC(=O)N2CN(Cc3ccco3)CSC2=C1C#N (stereo not given)	CYP2C19 inh 55, CYP2C9 inh 86
CCOC(=O)C1=C(C)NC2=C(C(=O)CCC2)C1c1coc2ccccc2c1=O (stereo not given)	CYP2C19 inh 64.6, CYP2C9 inh 68.5
O=[N+]([O-])c1ccc2nc(SCc3ccccc3Cl)sc2c1	Cav32 inh -4.1
CCC(c1nc2ccccc2c(=O)n1CCCn1ccnc1)N1C(=O)c2ccccc2C1=O (stereo not given)	CYP2C19 inh 93, CYP2C9 inh 85
CCCCn1c(Oc2ccc(C(=O)OC)cc2)nc2c1c(=O)n(C)c(=O)n2C	none
Cc1snc(S(=O)(=O)/C(C#N)=N/Nc2cccc(C(F)(F)F)c2)c1C#N	Cav32 inh -6.24, CYP2C9 inh 99.3
C=C(C)c1ccc(C(C)(C)NC(=O)N(Cc2ccccc2)Cc2ccco2)cc1	none
COc1cccc(C(=O)Nc2ccc(F)c(F)c2F)c1	CYP2C19 inh 54
COC(=O)C(C(C)=O)C1=C/C(=N\S(=O)(=O)c2ccc(C)cc2)c2ccccc2C1=O (stereo not given)	CYP2C19 inh 90.4, CYP2C9 inh 89.0
O=c1[nH]c(N2CCCCC2)nc2c1CCCC2	none (no result: Cav32 inh)
Cc1ccccc1Nc1nc(Nc2ccccc2C)nc(SC2=NCCS2)n1	Cav32 inh -4.6, CYP2C19 inh 54, CYP2C9 inh 77
Oc1ccc(Br)cc1-c1cc(-c2ccco2)[nH]n1	none
Cc1cccc(Nc2nn3c(=O)c4ccccc4nc3s2)c1	none
CC(C)N=Cc1c(O)[nH]c2ccccc12	CYP2C9 inh 54.5
O=C(NC1CCCCC1)N1CCN(c2ccccc2)CC1	none (no result: CYP2C19 act, CYP2C19 inh, CYP2C9 act, CYP2C9 inh)
O=C(COC(=O)CNC(=O)c1ccco1)Nc1ccc(Cl)cn1	CYP2C19 inh 54
N#Cc1ccccc1NC(=O)CC1CCCCC1	CYP2C19 inh 58 (no result: Cav32 inh)
CCn1c(SCC(=O)Nc2cc(C)on2)nnc1-c1ccncc1	CYP2C19 inh 73
Cc1ccc(S(=O)(=O)C2(C(=O)Nc3ccc(F)cc3)CC2)cc1	none
CCOC(=O)C1CCCN(Cc2ccccc2Cl)C1 (stereo not given)	CYP2C19 inh 80
O=C(C1CCCN(c2ncccn2)C1)N1CCc2ccccc21 (stereo not given)	CYP2C19 inh 83.5, CYP2C9 inh 71.5
C=C1CCN([C@@H](CC(C)C)C(=O)N2CCCC2)S(=O)(=O)c2ccccc21	none (no result: CYP2C19 act, CYP2C19 inh, CYP2C9 act, CYP2C9 inh)
Cc1cc(NC(=O)CSc2nc(-c3ccco3)cc(C(F)(F)F)n2)no1	none (no result: CYP2C19 act, CYP2C19 inh, CYP2C9 act, CYP2C9 inh)
Cc1cc(NCCCn2ccnc2)n2c(nc3ccccc32)c1C#N	CYP2C19 inh 77.0, CYP2C9 inh 83.0
COc1ccc(CCNC(=O)CN(c2ccc(C)cc2)S(=O)(=O)c2c(C)noc2C)cc1OC	CYP2C19 inh 92
COc1ccc2ccccc2c1C1CC(=O)N2CN(C3CCCCC3)CSC2=C1C#N (stereo not given)	CYP2C19 inh 55, CYP2C9 inh 90
COC(=O)CC1COc2ccccc2N1C(=O)c1ccc(C(C)(C)C)cc1 (stereo not given)	CYP2C9 inh 77
CSCCC1NC2(C(=O)Nc3c(Cl)cccc32)[C@@H]2C(=O)N(C3CCCC3)C(=O)[C@H]12 (stereo not given in full)	none
O=C(c1cccc(S(=O)(=O)N2CCCCC2)c1)N1CCOCC1	none
O=C(CSc1nnc(CCCO)n1-c1ccccc1)NCCc1ccccc1	none
CCN(CCCNC(=O)CC1Oc2ccc(C)cc2NC1=O)Cc1ccccc1 (stereo not given)	none
O=C(O)C1C2CCCCC2=C2CCCCC2C1C(=O)O (stereo not given)	none
Cc1cccc(NC(=O)Cn2cnc3sc(C)c(S(=O)(=O)N4CCC(C)CC4)c3c2=O)n1	none (no result: CYP2C19 act, CYP2C19 inh, CYP2C9 act, CYP2C9 inh)
Cc1sc2ncnc(N3CCN(CCOc4ccc(Cl)cc4)CC3)c2c1C	CYP2C19 inh 96.7, CYP2C9 inh 99.0
CC(OC(=O)c1cc2sccc2n1C)C(=O)NCc1ccco1 (stereo not given)	CYP2C19 inh 90, CYP2C9 inh 79
COc1ccc(S(=O)(=O)Nc2ccc(C)cc2)cc1N(C)S(=O)(=O)c1ccc(Cl)cc1	CYP2C19 inh 71, CYP2C9 inh 62
CC(C)OC(=O)CSc1nnc(-c2ccc(Cl)cc2Cl)n1N	CYP2C19 inh 65, CYP2C9 inh 59
Cc1cc(=O)oc2cc(Oc3ncccn3)ccc12	none
CC(NC(=O)C1CCN(c2nnc(-n3cccc3)s2)CC1)C12CC3CC(CC(C3)C1)C2 (stereo not given)	none
CCOc1ccccc1N(CC(=O)Nc1ccccc1C(=O)NCc1ccco1)S(C)(=O)=O	CYP2C19 inh 86, CYP2C9 inh 86
Cc1ccc(/C=C/C(=O)C2C(=O)c3ccccc3C2=O)cc1	CYP2C9 inh 99
Cc1ccc(OCC(=O)NCc2ccccn2)cc1	CYP2C19 inh 76
CSc1nnc(-c2sc3cc(Cl)ccc3c2Cl)n1C	CYP2C19 inh 52
Cc1ccc(N(CC(=O)NC(C)c2ccccc2)S(=O)(=O)c2cccs2)cc1 (stereo not given)	CYP2C19 inh 98, CYP2C9 inh 86
COc1ccc(N2CCN(C(=O)C(CCSC)N=C3NS(=O)(=O)c4ccccc43)CC2)cc1 (stereo not given)	none
Cc1noc(C)c1COc1ccc(C(=O)OCC(=O)Nc2ccc3ccccc3c2)cc1	CYP2C19 inh 65, CYP2C9 inh 88
O=C(O)CNC(=O)c1ccccc1NC(=O)c1ccco1	none
COc1cc(C2Sc3ccccc3NC3=C2C(=O)OC3)cc(OC)c1OC (stereo not given)	none (no result: CYP2C19 act, CYP2C19 inh, CYP2C9 act, CYP2C9 inh)
CC(Nc1ccc(Br)cn1)c1cc(Cl)ccc1O (stereo not given)	CYP2C19 inh 82, CYP2C9 inh 86 (no result: Cav32 inh)
CCOC(=O)C1CCN(C(=O)c2oc3ccc(S(=O)(=O)N4CC(C)CC(C)C4)cc3c2C)CC1 (stereo not given)	Cav32 inh -5.9
CCOC(=O)C1CCCN(Cc2cccs2)C1 (stereo not given)	CYP2C19 inh 88
O=C1C=C(NCCN2CCOCC2)CC(c2ccccc2)C1 (stereo not given)	none (no result: Cav32 inh)
Cc1ccc(/C=N\NC(=O)c2cc(OCC(F)(F)F)ccc2OCC(F)(F)F)cc1	none
O=C(CSCc1cccc(CSCC(=O)Nc2ccccc2)n1)Nc1ccccc1	Cav32 inh -6.8, CYP2C19 inh 53, CYP2C9 inh 65
O=C(c1ccc(N2CCNCC2)cc1)c1cccnc1	none
O=C(c1ncc[nH]1)c1ccccc1C(=O)N1CCOCC1	none
Cc1c(NC2=NC3(CCCCC3)Cc3ccccc32)c(=O)n(C)n1-c1ccccc1	none (no result: CYP2C19 act, CYP2C19 inh, CYP2C9 act, CYP2C9 inh)
